Values joined by “and” are separate entries in the source; they are usually repeats but may differ in a detail not shown here. Equal values may be shown once. Compounds without any hit were thinned out: in the full panel of roughly 79,000, 15% have a hit. A number with no mark means an inactive call. Active and inactive are the calls of the source. Cut-off read from the data, not from the text of the source: active = growth inhibition above about 70%; inactive = the rest.
test: NCI Yeast Anticancer Drug Screen. Data for the sgs1 mgt1 strain (AID 161);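 note: 0% = growth of cultures given vehicle only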; settings: S. cerevisiae sgs1 mgt1 strain, hits give high values; at 50.0 µM unless noted
Outline: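 Percent growth inhibition was derived by comparing compound-exposed mutant yeast with vehicle-exposed cultures. The strain carries alterations in DNA damage repair.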

| Structure (SMILES) | growth inhibition |
| --- | --- |
| Nc1ccc(OCc2ccccc2)cc1[N+](=O)[O-] | 11.3% |
| COC(=O)c1cc(C(=O)OC)c(CC(=O)C(=O)NC2C3CC4CC(C3)CC2C4)nc1CC(=O)C(=O)NC1C2CC3CC(C2)CC1C3 (stereo unspecified) | -11.9% |
| COc1ccc(-c2nnc(N)s2)cc1OC | 2.8% |
| CC1(CO)C2CCC(CC2)C1CO (stereo unspecified) | -4.4% |
| CC(C)CCCC(C)C1CCC2C3CC4OC45CC(O)CCC5(C)C3CCC12C (stereo unspecified) | 47.7% |
| COC(=O)C(Cc1ccccc1)C(=O)C(CC(=O)OC(C)(C)C)NC(=O)OC(C)(C)C (stereo unspecified) | 17% |
| O=C(O)c1cscc1Cc1cccs1 | -43.6% |
| CSc1ccc(NC(=O)c2ccc(Cl)cc2)cc1 | -6.45% |
| COc1ccc2c(c1)-c1c(ccc(OC)c1O)CC(c1ccccc1)[N+](C)(C)CC2 (stereo unspecified) | -5.55% |
| CC1=Nc2ccccc2C12C(c1ccccc1)C(c1ccccc1)C(=O)N1c3ccccc3CC12 (stereo unspecified) | -33.6% |
| O=CC(O)C(Cl)C(Cl)C(O)CCl (stereo unspecified) | 0.65% and 8.3% |
| C=C1CC[C@@H](C)[C@](C)(CCc2ccoc2)C/C=C\C=C/1C(=O)O | 18.6% |
| O=c1[nH]c(=O)c2[nH]c(Br)nc2[nH]1 | -12.7% |
| N#CC(C(=O)C(=O)Nc1nccs1)c1ccccc1 (stereo unspecified) | 4.75% |
| CCCCc1cc(C(=O)OC/C(C)=N/NC(N)=O)c2ccccc2n1 | 18.9% |
| CC(=O)Nc1cccc(OC(=O)Nc2ccc(F)c(Cl)c2)c1 | 71.7% (active) |

— PubChem BioAssay (NCI)
